Assay outcomes: PubChem BioAssay, several laboratories
RecA intein inh – blocks M. tuberculosis RecA intein splicing; 290,000 compounds, 0.75% hits; inhibition, % (concentration not given with the values); cell-free RecA intein splicing, fluorescence; in the data active means inhibition above about 30%;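 further: 0% = vehicle wells and 100% = reference inhibitor control wells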
Target sequence (P9WHJ3 whole entry, looked up): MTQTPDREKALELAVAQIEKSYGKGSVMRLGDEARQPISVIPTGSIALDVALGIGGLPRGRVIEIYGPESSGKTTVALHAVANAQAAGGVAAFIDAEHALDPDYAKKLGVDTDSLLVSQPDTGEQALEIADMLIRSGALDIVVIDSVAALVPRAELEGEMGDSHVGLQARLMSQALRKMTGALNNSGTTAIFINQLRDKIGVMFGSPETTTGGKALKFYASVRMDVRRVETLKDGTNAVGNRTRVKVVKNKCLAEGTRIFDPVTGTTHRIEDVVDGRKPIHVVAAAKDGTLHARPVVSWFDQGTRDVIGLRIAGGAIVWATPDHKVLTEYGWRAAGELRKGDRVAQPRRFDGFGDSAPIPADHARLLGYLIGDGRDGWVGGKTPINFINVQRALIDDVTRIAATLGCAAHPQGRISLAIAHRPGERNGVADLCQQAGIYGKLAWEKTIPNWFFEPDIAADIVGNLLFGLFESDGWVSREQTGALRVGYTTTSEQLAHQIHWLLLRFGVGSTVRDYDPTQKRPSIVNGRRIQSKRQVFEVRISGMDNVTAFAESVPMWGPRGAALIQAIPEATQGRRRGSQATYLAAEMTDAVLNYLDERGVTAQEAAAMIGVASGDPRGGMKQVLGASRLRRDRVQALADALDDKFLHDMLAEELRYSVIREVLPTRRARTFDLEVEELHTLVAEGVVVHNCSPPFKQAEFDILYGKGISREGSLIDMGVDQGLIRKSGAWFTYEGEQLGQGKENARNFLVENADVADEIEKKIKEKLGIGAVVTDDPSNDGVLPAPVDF
PriA SSB inh – blocks PriA binding to SSB C-terminal tail. inhibition, % at 33 µM. AID 1272365. 430,000 compounds, 0.6% hits. AlphaScreen SSBct-PriA binding, biotinylated peptide; in the data active means inhibition mostly above about 37%, no sharp cut-off; inactive means mostly below about 20%;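 further: plate controls were negative control peptide for no effect and reference peptide for full effect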
PrPC TRFRET – reduces human prion protein on the cell surface. P04156. cell surface PrPC, TR-FRET read-out. inhibition, % at 13.8 µM. 370,000 compounds, 0.43% hits. AID 720596; in the data active means inhibition above about 24%; further: 0% = median of the test wells and 100% = reference compound wells
PfHsp40 yeast – rescue of PfHsp40-mediated yeast toxicity | AID 504582 | 340,000 compounds, 0.68% hits | S. cerevisiae expressing PfHsp40, growth rescue, ATP luminescence | growth rescue, % at 12.5 µM; in the data active means growth rescue above about 28%, passing the limit was not always enough;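 further: yeast W303a lacking pdr1 and pdr3 grown in galactose medium; growth measured after three days at 30 °C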
PrP 5UTR inh – suppresses PrP 5' UTR mRNA reporter expression; cell-based PrP 5' UTR mRNA reporter, plate reader; inhibition, % (no concentration beside the values); 340,000 compounds, 0.35% hits; in the data active means inhibition above about 52%; further: 0 = median of the neutral control wells
BJeLR viability – kills HRASV12-expressing BJeLR cells; inhibition, % (test concentration not listed); 300,000 compounds, 0.17% hits; BJeLR (HRASV12) viability, CellTiter-Glo ATP luminescence, 48 h; in the data active means inhibition above about 50%
Starred values were filed as active, the others as inactive; i = inactive; ? = inconclusive; / = no result shown. Compounds with a hit are over-represented: about 1.9% of the library has one in this group of screens.

SMILES | RecA intein inh | PriA SSB inh | PrPC TRFRET | PfHsp40 yeast | PrP 5UTR inh | BJeLR viability
C(=N\Nc1nc2ccccc2[nH]1)/c1cccc2nccnc12 | 16 | i | 17 | -1 | -10 | 18
CCCCCCCc1ccc(-c2ccc(O)cc2)nc1 | 17 | -11 | 11 | 253* | -51 | -1
CCOC(=O)CS(=O)(=O)c1ccccc1 | 0 | 8 | -3 | -1 | -10 | 4
Cn1c(=O)oc2ccc(S(=O)(=O)NC[C@H](O)c3ccc4c(c3)CCO4)cc21 | / | 2 | / | / | / | /
CSCCC(N)c1nc(-c2ccccc2F)no1 (stereo unspecified) | / | 47 | / | / | / | /
Cc1ccc(Nc2c([N+](=O)[O-])cc(C(=O)N3CC(=O)Nc4ccccc43)cc2[N+](=O)[O-])c(C)c1 | 8 | 43* | -9 | 0 | -19 | -3
CCOc1ccc(OCC(=O)NNC(=O)c2ccc(=O)n(Cc3ccccc3)c2)cc1 | / | -11 | / | / | / | /
COc1ccc(-c2cc(C(=O)N3CCC(NC(=O)c4ccccc4Cl)CC3)[nH]n2)cc1 | / | -19 | / | / | / | /
O=C(CSc1cccc2cccnc12)NC1CCS(=O)(=O)C1 (stereo unspecified) | / | 37* | / | / | / | /
C=C(C)CNC(=S)N=Nc1c(O)[nH]c2ccc([N+](=O)[O-])cc12 | 33* | -13 | 1 | -1 | -5 | 7
CC1=CC(C)(C)N(S(=O)(=O)c2ccc(C)cc2)c2cc(C)ccc21 | 9 | -29 | 4 | 22 | -45 | 55*
CCOc1ccc(Nc2ccc([N+](=O)[O-])c3nonc23)cc1 | 1 | 78* | -49 | 1 | -48 | 10
O=C(Nc1nc(-c2ccccn2)cs1)c1cc(Cl)ccc1[N+](=O)[O-] | 0 | 64* | 16 | 0 | 26 | 25
O=C(CCCCCCC(=O)Nc1ccccc1)NO | -1 | -9 | 1 | -2 | -79 | 72*
COc1ccc(Br)c(C(=O)NCc2cccnc2-c2ccsc2)c1 | / | 0 | / | / | / | /
OCCN(CCO)c1ccc2ccccc2c1 | 5 | -8 | 5 | -1 | -6 | 0
Cc1cccnc1NC(=O)c1cccc(S(=O)(=O)N2CCCc3ccccc32)c1 | -2 | 7 | 9 | -4 | 7 | 11
Cc1cc(C(=O)OCC(=O)NC2CCCC(C)C2C)c(C)o1 (stereo unspecified) | / | -8 | -15 | 62* | -5 | /
C=C(C)C1CC=C(C)C(=NNC(=O)CCCNc2cccc(C)c2)C1 (stereo unspecified) | / | 11 | / | / | / | /
C=CCn1c(=O)c(C(=O)NCCc2ccccc2)c(O)c2ccccc21 | 3 | -30 | 0 | 94* | 6 | 0
O=C(NCC(c1cccnc1)N1CCc2ccccc2C1)c1ccc([N+](=O)[O-])cc1 (stereo unspecified) | / | 1 | / | / | / | /
C/C(=N\NC(=O)COc1ccccc1-c1ccccc1)c1ccccn1 | 1 | / | 15 | 618* | 21 | 19
CC(C)(C)NC(=O)CSc1ncnc2c1nnn2Cc1ccccc1Cl | 61* | -13 | 13 | 0 | -14 | -1
O=C(O)C/C(=C\c1ccc(Cl)cc1)c1nc2ccccc2o1 | -1 | -11 | -7 | 135* | -19 | 2
O=C(NC1=NCCS1)c1csc2ccccc12 | -1 | -19 | 5 | 50* | -136 | -4
SMILES | RecA intein inh | PriA SSB inh | PrPC TRFRET | PfHsp40 yeast | PrP 5UTR inh | BJeLR viability
O=C(CCN1C(=O)/C(=C\c2ccccc2F)SC1=S)Nc1ccc(C(=O)O)c(O)c1 | 32* | / | -22 | -1 | -13 | 4
O=C(NCc1ccc2c(c1)OCO2)C12CN(Cc3ccccc3)CC1C(c1cccc([N+](=O)[O-])c1)=NO2 (stereo unspecified) | 9 | 43* | -3 | 0 | 5 | -4
O=S(=O)(O)c1cccc2c(N=Nc3ccc(O)c4ncccc34)cccc12 | 10 | 62* | / | 94* | -11 | 9
O=C1C(Cl)=C(Nc2ccccc2O)C(=O)N1c1ccccc1 | / | 1 | -6 | -2 | -33 | -19
COc1ccc(CCNC(=O)CC(C)=NNC(=O)c2ccc(Cl)cc2Cl)cc1OC | / | 2 | / | / | / | /
O=C(O)c1ccc(N/N=C/C2=Cc3ccccc3OC2)cc1 | -2 | i | 9 | 179* | -108 | 12
O=C(NNC(=O)c1cc2ccccc2cc1O)Nc1ccccc1F | -16 | -5 | -4 | 120* | -25 | -1
Cc1ccc(C)c(Nc2nc(-c3ccccn3)cs2)c1 | / | 69* | / | / | / | /
COc1cccc2sc(OC3CN(C(=O)C4CCN(S(C)(=O)=O)CC4)C3)nc12 | / | -17 | / | / | / | /
O=C1OC(c2cccs2)=N/C1=C\c1ccc(-c2cccc(Cl)c2)o1 | 4 | 91* | -6 | 0 | -5 | 1
Cc1cc(=S)n2ccsc2n1 | / | -3 | / | / | / | /
C=CS(=O)(=O)c1ccc(Oc2ccc(S(=O)(=O)C=C)cc2)cc1 | 9 | -8 | 64* | -1 | 2 | 37
O=c1oc2c3c4c(cc2s1)CCCN4CCC3 | 4 | 52* | -8 | 1 | -27 | 4
O=C1c2ccccc2NC(c2ccc(-c3cccc(F)c3)o2)N1O (stereo unspecified) | / | 3 | -4 | 109* | -57 | /
Cc1ccc(NC(=O)C(=O)NN)cc1 | / | 0 | 5 | -1 | -5 | 12
CCc1ccc(-c2cn(C3CCCCC3)c(=S)[nH]2)cc1 | 16 | 18 | 21 | 91* | -28 | -2
CC(Oc1ccc(C#N)cc1)C(=O)Nc1nc(-c2ccccn2)cs1 (stereo unspecified) | / | 109* | / | / | / | /
COC(=O)c1ccccc1NC(=S)NC(=O)c1ccccc1 | 30 | 2 | 2 | 0 | -3 | 1
COc1ccc(S(=O)(=O)N(CC(C)C)C2CCS(=O)(=O)C2)cc1 (stereo unspecified) | / | 12 | / | / | / | /
O=C1c2ccccc2NC(c2ccc(-c3ccccc3F)o2)N1O (stereo unspecified) | / | -2 | -1 | 120* | -35 | /
NS(=O)(=O)c1ccc(NC(=O)CN2CC(=O)Oc3ccccc32)cc1 | / | 94* | / | / | / | /
COc1cc(NC(=O)c2cc(C)on2)cc(C(=O)Nc2cccc(C(F)(F)F)c2)c1 | 1 | 1 | 12 | 50* | -15 | -1
O=C(CCCN1C(=O)/C(=C\c2cccs2)SC1=S)Nc1ccc(O)cc1 | 67* | 11 | -4 | -1 | -14 | 1
CCOC(=O)C1CCN(C2CC(=O)N(c3cccc(Cl)c3)C2=O)CC1 (stereo unspecified) | 6 | -5 | 4 | 176* | -18 | 2
Oc1cccc2ccc(Nc3ccccn3)nc12 | -22 | 103* | 12 | 240* | 17 | -1
SMILES | RecA intein inh | PriA SSB inh | PrPC TRFRET | PfHsp40 yeast | PrP 5UTR inh | BJeLR viability
Cc1ccc(Nc2cc(C)nn2-c2nc(C)cc(C)n2)cc1 | 4 | -5 | 14 | ? | -11 | -2
N#Cc1cccc(C(=O)NCc2cccc(Oc3ccccn3)c2)c1 | / | -1 | / | / | / | /
COc1ccccc1NC(=O)Nc1ccccc1Cc1nc(-c2ccco2)no1 | / | -12 | / | / | / | /
Clc1cc(-c2ccccn2)nc(-c2ccccn2)c1 | / | 64* | / | / | / | /
COc1ccccc1N1CCN(C(=O)c2csc(Nc3ccccc3)n2)CC1 | / | 24* | / | / | / | /
CCOc1cccc2cc(S(=O)(=O)c3ccc(Cl)c(Cl)c3)c(=O)oc12 | / | 0 | / | / | / | /
CN(C(=O)C(N=Nc1cccc(C(F)(F)F)c1)=C(O)C(F)(F)F)c1ccccc1 | / | 5 | / | / | / | /
c1ccc(-c2ccc(-n3ccnc3)cc2)cc1 | 5 | 14 | 2 | 1 | -92 | -11
COc1cc(C2CC(=O)NC(SCc3ccccc3)=C2C#N)cc(Br)c1O (stereo unspecified) | / | 11 | / | / | / | /
O=C(NCc1ccccc1Cl)c1c(O)c2ccccc2n(-c2ccccc2)c1=O | / | 3 | / | / | / | /
Cc1csc(SCc2cc(=O)c(OC(=O)c3ccc(C(F)(F)F)cc3)co2)n1 | / | -12 | / | / | / | /
